Assay outcomes: PubChem BioAssay, several laboratories
The list is not random: actives were taken first. Their share in the collection is about 4.1%.
VHR inh abs: VHR1 phosphatase inhibitors, primary screen, biochemical, absorbance, uHTS; Dual specificity protein phosphatase 3 (Homo sapiens), P51452; actives 0.52% (n = 290,000); recombinant VHR phosphatase, pNPP absorbance; inhibition, % at 13.3 µM; in the data active means inhibition above about 50%
Autofluor counter: counter-screen for toxin protease inhibitors: compound fluorescence. actives 3.1% (n = 360,000). AID 624483. fluorescence intensity (concentration not given with the values). compound autofluorescence counterscreen, microsphere flow cytometry; hits give high values; in the data active means fluorescence intensity above about 16000; inconclusive means no clear call, values can overlap the other calls
BoNT F protease: BoNT/F light chain protease inhibitors, primary screen, biochemical, flow cytometry, MLPCN library; Botulinum neurotoxin type F light chain protease (Clostridium botulinum); Multiplex microsphere protease cleavage assay; inhibition, % at 10 µM; actives 0.22% (n = 360,000); in the data active means inhibition above about 35%, passing the limit was not always enough; inconclusive means no clear call, values can overlap the other calls
BoNT A protease: BoNT/A light chain protease inhibitors, primary screen, biochemical, flow cytometry, MLPCN library. inhibition, % at 10 µM. multiplex microsphere protease substrate cleavage. actives 0.17% (n = 360,000)
Anthrax LF inh2: Bacillus anthracis LF protease inhibitors, primary screen, biochemical, multiplex microsphere, MLPCN library | Lethal factor (Bacillus anthracis), P15917 | multiplex microsphere protease cleavage assay | inhibition, % at 10 µM | actives 0.12% (n = 360,000) | AID 588501, 2011
MazEF act: activators of E. coli MazEF toxin-antitoxin RNase, primary screen, biochemical, fluorescence, uHTS; activation, % at 20 µM; actives 0.32% (n = 350,000); AID 504720, 2011; Endoribonuclease toxin MazF (Escherichia coli (strain K12)), P0AE70; FAM/BHQ RNA-DNA oligo cleavage fluorescence, 5 h; in the data active means activation above about 50%
A number is an active result; 0 = inactive; ? = inconclusive; - = no result shown; ! = a repeat was not active. Unless noted, no stated cut-off is given here; in the data, active means inhibition above about 30%; inconclusive means no clear call, values can overlap the other calls; inactive means below that.

SMILES | VHR inh abs | Autofluor counter | BoNT F protease | BoNT A protease | Anthrax LF inh2 | MazEF act
CCOC(=O)c1c(CN2CCN(C)CC2)oc2ccc(OC)cc12 | 0 | 0 | 0 | 0 | 0 | 0
CCOc1cc(N2CCOCC2)c(OCC)cc1NC(=O)COc1ncnc2ccccc12 | 0 | 19880 | 0 | 0 | 0 | 0
Cc1cc(C(F)(F)F)nc(SCC(=O)c2cccc([N+](=O)[O-])c2)n1 | 0 | 17551 | 0 | 0 | 0 | 0
COC(=O)C1[C@H]2C(=O)N(Cc3cccs3)C[C@]23C=C[C@H]1O3 (stereo partly drawn) | 0 | 23081 | 0 | 0 | 0 | 0
O=C(O)C1=CC[C@@H](c2ccc(Cl)cc2)N(S(=O)(=O)c2ccc(Cl)cc2)C1 | - | 0 | 0 | 0 | 0 | 0
CCCC(=O)Nc1ccc2c(c1)nc(CN1CCN(C(C)=O)CC1)n2C | 0 | 0 | 0 | 0 | 0 | 0
O=C(Cn1ncc2c([nH]c3ccccc32)c1=O)N1CCN(c2ccccc2F)CC1 | 0 | 0 | 0 | 0 | 0 | 0
COc1ccc(OC)c(S(=O)(=O)NC2CCCCC2)c1 | 0 | 22696 | 0 | 0 | 0 | 0
Cc1ccc(S(=O)(=O)Nc2nc3c(s2)C(=O)CC(C)(C)C3)cc1 | 0 | 0 | 0 | 0 | 0 | 0
O=C(CCN1C(=O)/C(=C/c2ccccc2)SC1=S)NNC(=O)c1ccncc1 | 0 | 0 | 0 | 0 | 0 | 135.0
CCOC(=O)c1sc2ncnc(NCC(c3cccs3)N(C)C)c2c1C (stereo not drawn) | 0 | 24092 | 0 | 0 | 0 | 0
CC(C)=CCSc1nnc([C@@H](NC(=O)OC(C)(C)C)C(C)C)o1 | 0 | 22591 | 0 | ? | 0 | 0
CN1C[C@@H]2[C@@H]3C(=O)N(C)C(=O)[C@@H]3[C@](C)(C1=O)N2C(=O)c1ccc(Cl)c(Cl)c1 | - | 0 | 0 | 0 | 0 | 0
CSc1nc(C)cc(OCC(=O)n2nc(C)cc2C)n1 | 0 | 23438 | 0 | ? | 0 | 0
O=C(O)C1CCCN(S(=O)(=O)c2ccc(-c3ccc(=O)[nH]n3)s2)C1 (stereo not drawn) | 0 | 0 | 0 | 0 | 0 | 0
Cc1cc(CC(C)C)n(-c2nc3ccccc3c(=O)n2OCc2ccccc2)n1 | 0 | 23326 | 0 | ? | 0 | 0
Cc1ccc(-n2ncc(N(C)C)c(Cl)c2=O)cc1 | 0 | 0 | 0 | 0 | 0 | 0
CCN1C(c2ccccc2)=C(c2ccccc2)S/C1=C/C=C1\SC(=S)N(C)C1=O | 0 | 0 | 0 | 141 | 41 | 0
c1ccc2[nH]c(-c3ccnc4ccccc34)nc2c1 | 0 | 17421! | 0 | 0 | 0 | 0
CC1CCCC(C)N1C(=O)COC(=O)CNC(=O)c1ccccc1F (stereo not drawn) | - | - | - | - | - | 0
CCCCc1c(-c2ccc(OC)cc2)ncn1CCc1ccccc1OC | - | 0 | 0 | 0 | 0 | -
C=CCOC(=O)C1=C(C)NC(=S)NC1/C=C/c1ccccc1 (stereo not drawn) | 0 | 18190 | 0 | 0 | 0 | 0
CN(Cc1ccncc1)C1CC(=O)N(c2ccc(Cl)cc2)C1=O (stereo not drawn) | 0 | 0 | 0 | 0 | 0 | 0
O=C(COC(=O)C1CC1)NCc1ccc(Cl)cc1Cl | - | 0 | 0 | 0 | 0 | 0
COc1ccc2c(c1OC)C(=O)OC2CC(=O)c1ccc2c(c1)OCO2 (stereo not drawn) | 0 | 16170 | 0 | ? | 0 | 0
SMILES | VHR inh abs | Autofluor counter | BoNT F protease | BoNT A protease | Anthrax LF inh2 | MazEF act
COc1cc(CC(=O)OCC(=O)NCc2cccs2)cc(OC)c1OC | - | ? | 0 | 0 | 0 | 0
CC12CN(C(=O)c3cccc([N+](=O)[O-])c3)C3(C#N)CC1CCC23C (stereo not drawn) | 0 | 0 | ? | 0 | 0 | 0
Cc1cc(/C=C2/SC(=S)N(c3cccc(C(F)(F)F)c3)C2=O)c(C)n1-c1cccnc1 | - | 0 | 83.5 | 53.4 | 45.5 | 0
COc1ccc(/C=C2\SC(=S)N(CCC(=O)Nc3ccc(C(=O)O)cc3)C2=O)cc1OC | 56.9 | 0 | 0 | 0 | 0 | 0
Cc1cc(C)c(C(=O)N2CCCC(Nc3ccc(C)c(C)c3)C2)o1 (stereo not drawn) | 53 | 0 | 0 | 0 | 0 | 0
CC(C)CC(CO)N1CCN(C(=O)c2ccc(Cl)c(Cl)c2)CCC1=O (stereo not drawn) | - | 0 | 0 | 0 | 0 | 0
Cc1sc2ncn(CC(=O)NCCCN3CCC(C)CC3)c(=O)c2c1S(=O)(=O)N1CCC(C)CC1 | 59.6 | 0 | 0 | 0 | 0 | 0
COc1ccc(OC)c(NC(=O)Nc2nc(C(N)C(C)C)cs2)c1 (stereo not drawn) | - | 0 | 0 | 0 | 0 | -
CCN(Cc1ccccc1)C(=O)CN1C(=O)COc2ccc(S(=O)(=O)NC3CCCC3)cc21 | 0 | 0 | 0 | 0 | 0 | 0
CC1Oc2ccccc2N(CC(=O)Nc2ccc3c(c2)OCCO3)C1=O (stereo not drawn) | 0 | 0 | 0 | 0 | 0 | 0
COc1ccccc1OCCOCCn1cnc2ccccc2c1=O | 0 | 19899 | 0 | ? | 0 | 0
C/C(=N\NC(=O)c1ccccc1O)c1ccc(NC(=O)Cc2ccccc2)cc1 | 0 | 0 | 0 | 0 | 0 | 0
CCOc1ccccc1CNCc1ccc(C(=O)O)cc1 | 0 | 0 | 0 | 0 | 0 | 0
COc1ccc(-c2nnn(Cc3nn[nH]n3)n2)cc1OC | 0 | 0 | 0 | 0 | 0 | 0
Cc1cc2cc(CNC(=O)C3CC3)ccc2n1C | 0 | 0 | 0 | 0 | 0 | 0
CNc1c([N+](=O)[O-])cnn1-c1ccc(Cl)cc1Cl | 0 | 18639 | 0 | 0 | 0 | 0
CCn1c(SCC(=O)NCCc2ccccc2)nnc1-c1cccs1 | 0 | 0 | 0 | 0 | 0 | 0
CCCC(=O)c1c(NC)cc(C)oc1=O | 0 | 21049 | 0 | ? | 0 | 0
Cc1ccc(S(=O)(=O)N(CC(=O)N2CCOCC2)C2CCCCC2)cc1 | 0 | 23611 | 0 | ? | 0 | 0
COc1ccc(NC(=O)c2cc(-c3ccc(C)cc3)on2)cc1OC | 0 | 0 | ? | 0 | 0 | 0
O=C(CCCCCCCC(=O)N1CCCCCC1)N1CCCCCC1 | - | 0 | 0 | 0 | 0 | 0
Cc1ccnc(NS(=O)(=O)c2ccc(Cl)nc2)c1 | 0 | 0 | 0 | 0 | 0 | 0
COc1ccc2c(c1)c1nc3ccccc3nc1n2CCCN1C(=O)c2ccccc2C1=O | 0 | 0 | 0 | 0 | 0 | 698.3
CC1=C(C(=O)Nc2ccccc2)C(c2ccco2)NC(=S)N1 (stereo not drawn) | 0 | 24277 | 0 | 0 | 0 | 0
Cc1cc(C)n(-c2nc3ccccc3c(=O)n2OCc2ccc(Cl)cc2)n1 | 0 | 22331 | 0 | ? | 0 | 0
Brc1cccc(-c2nnc3sc(CN4CCC5(CC4)OCCO5)cn23)c1 | 0 | 24422 | 0 | 0 | 0 | 0
CNCc1ccccc1OCC(=O)Nc1ccccc1OC | 0 | 17627 | 0 | 0 | 0 | 0
Cc1nc2ncnn2c(C)c1CCC(=O)Nc1csc(N)n1 | 0 | 18816 | 0 | ? | 0 | 0
O=S(=O)(Nc1ncccc1O)c1ccc(Cl)cc1 | 0 | 23828 | 0 | ? | 0 | 0
COC(=O)CN(c1ccccc1)S(=O)(=O)c1ccccc1 | 0 | 0 | 0 | 0 | 0 | 0
